This excerpt belongs to a sample that is enriched for hits.
RORg inh: qHTS for inhibitors of ROR gamma transcriptional activity; Nuclear receptor ROR-gamma (Mus musculus), P51450; Drosophila S2 Gal4-RORgamma UAS-luciferase reporter, 20 h; Potency, µM (doses to about 53.6 µM), hits mostly inhibitors; 310,000 tested, 5.4% active; AID 2551, 2010; also: nearly all actives have a fitted effect of over 60% in size
Target sequence (P51450 whole entry, looked up, the tested form may be a part): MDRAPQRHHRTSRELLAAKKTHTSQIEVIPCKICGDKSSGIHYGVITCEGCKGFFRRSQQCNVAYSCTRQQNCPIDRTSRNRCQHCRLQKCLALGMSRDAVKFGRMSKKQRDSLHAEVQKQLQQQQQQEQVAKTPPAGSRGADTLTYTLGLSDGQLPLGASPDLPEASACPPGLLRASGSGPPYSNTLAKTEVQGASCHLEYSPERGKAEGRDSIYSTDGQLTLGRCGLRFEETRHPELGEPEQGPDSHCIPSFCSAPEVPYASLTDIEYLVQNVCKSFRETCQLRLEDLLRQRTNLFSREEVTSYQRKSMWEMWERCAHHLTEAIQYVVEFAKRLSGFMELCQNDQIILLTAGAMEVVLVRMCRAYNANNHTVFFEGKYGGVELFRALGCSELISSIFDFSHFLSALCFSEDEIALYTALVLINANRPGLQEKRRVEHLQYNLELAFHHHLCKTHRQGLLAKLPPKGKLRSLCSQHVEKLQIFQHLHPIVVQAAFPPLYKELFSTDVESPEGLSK
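Schneider cells (Drosophila), stable Gal4 DBD–ROR gamma + UAS-luc; 1 hr cmpd preincubation; Cu2+ induction 700 uM final; 20 hr ambient; luminescence.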
Giardia kill: Small Molecules that selectively kill Giardia lamblia: qHTS; AID 540267, 2011; Giardia lamblia trophozoite viability; 340,000 tested, 0.15% active; activity change, % at 7.66 µM, hits read low; in the data active = activity change below about -80%; inconclusive = between about -30% and that limit;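 also: parasites exposed to compound for two days anaerobically before the ATP read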
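Luminescent ATP signal served as the viability read-out, measured 15-30 min after adding ATP detection reagent to trophozoites that had been incubated with compounds for 48 hrs at 37 deg C anaerobically at 100 cells/well.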
a7 integrin act: qHTS for Activators of Integrin-Mediated Alleviation for Muscular Dystrophy; AID 624291, 2012; alpha7betagal myoblasts, beta-gal FDG fluorescence, 48 h; Potency, µM (doses to about 38.3 µM), most hits filed as activators; 350,000 tested, 0.064% active; also: nearly all actives have a fitted effect of over 60% in size
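alpha7betagal+/- myoblasts (passage 13, 250/well) treated 48 h at 37C with compounds at 1:260 dilution of DMSO stock. Lysed, then beta-galactosidase activity read as FDG fluorescence (ex 480/em 540) after 30 min, with pre-read for autofluorescence.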
ERG Ets-DNA blk: qHTS for Small Molecule Inhibitors of the ERG Ets/DNA interaction; 370,000 tested, 0.028% active; fluorescence polarization, His-ERG Ets domain / labelled DNA; Potency, µM (top dose mostly 76.9 µM), actives largely listed as inhibitors; AID 624246, 2012; Transcriptional regulator ERG (Homo sapiens), P11308; active = well fitted inhibition curve with a large enough effect in the polarisation, with a control signal flat; inconclusive = small, poorly fitted or top-dose-only effect, or effect the other way, or a change in a side signal; inactive = no such curve, though single readings can be large or run the other way; the % refers to the polarisation;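 also: polarization taken with two DNA probes labelled with fluorescein and Texas red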
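His-tagged ERG Ets domain (1 uM in the protein solution; 300mM KCl, 50mM Tris-HCl, 1mM EDTA, 1mM DTT, pH 7.5) received compound, then a probe mix of 5 nM fluorescein-DNA and 100nM Texas-615-DNA. Fluorescence polarization was read for both dyes.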
Gal4-VP16 FLuc: VP16 counterscreen qHTS for inhibitors of ROR gamma transcriptional activity; Drosophila S2 Gal4-VP16 UAS-luciferase, luminescence, 20 h; Potency, µM (titrated, usually from 53.6 µM), usual class: inhibitors; 310,000 tested, 3.5% active;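 also: Gal4-VP16 expression switched on by copper sulfate through the metallothionein promoter; nearly all actives have a fitted effect of over 50% in size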
Of the large screens only hits and unclear results are named; the others gave an inactive call. Unless noted, calls follow the shape of the dose curve; as a rule, active = well fitted curve in the direction sought with a large enough effect; inconclusive = small, poorly fitted or top-dose-only effect, or another doubt; inactive = no such curve, though single readings can be large; an effect the other way counts as inactive or inconclusive.

Cc1ccc2nc(SCC(=O)Nc3ccc4c(c3)CCC4)[nH]c2c1	RORg inh inconclusive, Gal4-VP16 FLuc 11µM
COc1cc(C=O)ccc1OS(=O)(=O)c1ccc(NC(C)=O)cc1	Gal4-VP16 FLuc 25µM
COc1ccc(S(=O)(=O)N2CCOC2CNC(=O)C(=O)NCCCN2CCOCC2)cc1 (centres undefined)	none
CC(C)Nc1nc(Oc2ccc(Cl)cc2Cl)cc(C(F)(F)F)n1	RORg inh 25µM, Gal4-VP16 FLuc inconclusive
Cc1nn(-c2ccccc2)c2c1N(CC(=O)NCc1ccc(N(C)C)cc1)C(=O)CS2	none (no result: RORg inh, Giardia kill, a7 integrin act, Gal4-VP16 FLuc)
CNC(=S)N(CCc1c(C)[nH]c2ccc(C)cc12)Cc1cccs1	RORg inh 11µM, Gal4-VP16 FLuc inconclusive
Cc1c(CNC2CCC(C)CC2)c(C(=O)O)c(C)n1Cc1ccc(Cl)cc1 (centres undefined)	none (no result: RORg inh, Giardia kill, a7 integrin act, Gal4-VP16 FLuc)
Nc1[nH]c(N=NC(=O)c2ccc(Cl)cc2)c2ccccc12	RORg inh 5.62µM, Gal4-VP16 FLuc inconclusive
O=C(Cc1ccccc1)N/N=C/c1cc(Br)cc(Cl)c1O	RORg inh 0.56µM, Gal4-VP16 FLuc 1.3µM
O/N=C/c1ccnc(SCc2ccc(Cl)cc2)n1	none
O=C(NC(=S)Nc1ccccc1N1CCOCC1)c1cccc([N+](=O)[O-])c1	RORg inh 1.58µM, Gal4-VP16 FLuc 3.98µM
O=C(Nc1ccc(Br)cc1)c1cccc(-n2cnnn2)c1	RORg inh inconclusive
O=C(NC(=S)Nc1ccc(N2CCCCC2)cc1)c1ccco1	RORg inh 7.1µM, Gal4-VP16 FLuc 20µM
CC(C)c1cc(C(C)C)c(S(=O)(=O)Nc2cccc3cccnc23)c(C(C)C)c1	RORg inh 0.05µM (no result: Giardia kill, a7 integrin act, ERG Ets-DNA blk)
Oc1ccc2ccccc2c1/C=N/Nc1nnc(-c2ncc[nH]2)c2ccccc12	RORg inh 0.251µM, Gal4-VP16 FLuc 0.251µM
O=C(CSc1cccc[n+]1[O-])N1CCCCCC1	none
Cc1cccc(C=Nc2ccc3c4c(cccc24)CC3)c1O	none (no result: ERG Ets-DNA blk)
CCOC(=O)N1CCN(CC(=O)Nc2c(C(=O)OC)[nH]c3ccc(Cl)cc23)CC1	RORg inh inconclusive, Gal4-VP16 FLuc 7.9µM
COc1ccc(NC(=O)c2ccc(Cc3ccc(C)cc3)o2)cc1	none
Nc1cc(=O)[nH]c(SCC(=O)Nc2cc(S(=O)(=O)N3CCCCC3)ccc2Cl)n1	none (no result: RORg inh, Gal4-VP16 FLuc)
CCc1nc(N2CCCCC2)c2oc3ccccc3c2n1	RORg inh 16µM
CN(C(=O)Nc1ccc(Cl)cc1Cl)[C@H]1c2cc(Br)ccc2OC[C@H]1CO	RORg inh 2.8µM, Gal4-VP16 FLuc inconclusive
CCCn1c(NC(=O)c2ccc(Br)cc2)nc2ccccc21	RORg inh 1µM, Gal4-VP16 FLuc 1.3µM
COCCNC(=O)CSc1nc2scc(-c3ccccc3)c2c(=O)[nH]1	none
O=C(CCC(=O)c1ccc(Oc2ccccc2)cc1)Nc1cccc(Cl)c1Cl	none
N#Cc1cnc(Nc2nc3ccccc3o2)nc1-c1ccccc1	RORg inh 2.51µM, Gal4-VP16 FLuc 5.01µM
Nc1nc(SCc2ccccc2)c2ncn(C3CCCO3)c2n1 (centres undefined)	none (no result: RORg inh, Gal4-VP16 FLuc)
O=C(N/N=C/c1cc(Cl)cc([N+](=O)[O-])c1O)c1ccccc1NS(=O)(=O)c1cccs1	RORg inh 2.82µM, Gal4-VP16 FLuc 10µM
CCCCNc1nc(C#N)nc(Nc2ccccc2)n1	none (no result: RORg inh, Giardia kill, a7 integrin act, ERG Ets-DNA blk)
O=C(O)CCn1cc(/C=C/C(=O)c2ccc(Cl)cc2)c(-c2ccc(Br)cc2)n1	RORg inh 7.1µM, Gal4-VP16 FLuc inconclusive
CC(=O)C1=C(C)Nc2ncnn2C1c1ccc(Cl)cc1Cl (centres undefined)	none
Cc1ccc(C(=O)NN=C2CCCCCC2)s1	RORg inh inconclusive
CC(=O)Oc1c(-c2ccc(Br)o2)oc2ccccc2c1=O	RORg inh 7.1µM, Gal4-VP16 FLuc 7.1µM
O=C1CCC(C(=O)N2CCN(c3ccccc3)CC2)CN1CC1CCCCC1 (centres undefined)	none
N#Cc1cc2ccccc2nc1SCc1ccccn1	RORg inh 6.3µM, Gal4-VP16 FLuc inconclusive
CCCC(=O)NCc1ccncc1	none (no result: Giardia kill, a7 integrin act, ERG Ets-DNA blk)
C=CCOc1ccc(CNc2nccs2)cc1OCC	none
Cc1cc(Nc2ccc(Br)cc2F)n2nc(C)nc2n1	RORg inh 3.16µM, Gal4-VP16 FLuc 7.94µM
O=C(Nc1ccsc1C(=O)O)c1ccc(Cl)cc1	Gal4-VP16 FLuc inconclusive
Oc1c(Br)cc(Br)cc1CNc1cccc2cccnc12	RORg inh 14µM, a7 integrin act 13µM, Gal4-VP16 FLuc 8.9µM
Cc1ccc(Oc2nc(CN3CCOCC3)nc3sc4c(c23)CCC(C)C4)cc1C (centres undefined)	RORg inh 7.9µM, Gal4-VP16 FLuc 11µM
CC(/C=C/c1ccccc1)=N\NC(=O)c1cc(C)nc2ccccc12	RORg inh 14.1µM, Gal4-VP16 FLuc inconclusive
CCc1ccc(NC(=O)Cn2c(=O)n(-c3ccc(OC)cc3)c(=O)c3ccc(C(=O)NCc4ccc(C)cc4)cc32)cc1	none (no result: RORg inh, Giardia kill, a7 integrin act, Gal4-VP16 FLuc)
CN(C(=O)c1cccc(NC(=O)Cc2cccc(NC(=O)C3CCCN(C(=O)CCc4ccccc4)C3)c2)c1)C1CCC1 (centres undefined)	none (no result: RORg inh, Gal4-VP16 FLuc)
COc1ccc(NS(=O)(=O)c2ccc(-c3n[nH]c(=S)n3Cc3ccccc3)cc2)cc1	none
CCc1ccc(OCC(=O)N/N=C(\C)c2ccc(O)cc2O)cc1	RORg inh 13µM, Gal4-VP16 FLuc inconclusive
Cc1ccnc(NCc2cccc3ccccc23)c1	RORg inh 16µM, Gal4-VP16 FLuc inconclusive
CC(C)C[C@H](NC(=O)c1[nH]cnc1C(=O)N[C@@H](C)C(=O)OC(C)(C)C)C(=O)OC(C)(C)C	RORg inh 6.3µM, Gal4-VP16 FLuc inconclusive
Cc1oc(-c2ccccc2F)nc1CSCC(=O)NC1CCC(C)CC1 (centres undefined)	none
CCOc1ccc(OCC)c(NC(=O)c2ccc(-c3ccccc3)s2)c1	none (no result: RORg inh, Giardia kill, a7 integrin act, Gal4-VP16 FLuc)
CCN(CC)CCCn1c(-c2ccccc2)nc2c(NCCOC)nc(C)nc21	none (no result: Giardia kill, a7 integrin act, ERG Ets-DNA blk)
COc1ccc(N(CC(=O)Nc2ccccc2OC)S(=O)(=O)c2ccc(OC)c(OC)c2)cc1	Giardia kill inconclusive
O=C(N/N=C/C1CC=CCC1)c1ccccc1O (centres undefined)	RORg inh 11.2µM, Gal4-VP16 FLuc inconclusive
